6 molecules from PubChem BioAssay (NCI) can be followed below.

Values joined by “and” are separate entries in the source; they are usually repeats but may differ in a detail not shown here. Identical values can stand only once. Compounds without any hit were thinned out: in the full panel of roughly 83,000, 20% have a hit.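 Results are percent growth after 48 hours of single-concentration exposure. 100 means growth as in untreated cells, lower positive values show inhibition; negative values down to -100 show cell death.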 Unmarked numbers belong to inactive results. Active and inactive are the calls of the source. How the source made its calls: active means growth percent below 10; inactive means the rest.

What all share (assay): NCI-60 one-dose screen, 48 h (100 = growth as untreated, 0 = no growth, -100 = all killed)
Settings in all cases: 10 µM unless noted

The subject of test [1] is DU-145 prostate.
For test [2], the system named is K-562 leukemia.
Test [3] deals with MALME-3M melanoma.
In test [4] the test system is MDA-MB-231 breast.
Test [5] has as its system RXF 393 renal.
The subject of test [6] is SF-268 CNS.
Test [7] relates to SF-295 CNS.
Test [8] concerns SF-539 CNS.
Test [9] deals with UACC-257 melanoma.
In test [10] the test system is M14 melanoma.
The subject of test [11] is HCT-15 colon.
The subject of test [12] is HT29 colon.
The subject of test [13] is SNB-75 CNS.
The subject of test [14] is SNB-19 CNS.
Test [15] relates to U251 CNS.
Test [16] has as its system PC-3 prostate.
In test [17] the test system is SK-MEL-5 melanoma.
Test [18] concerns UACC-62 melanoma.
The test system of test [19] is LOX IMVI melanoma.
Test [20] has as its system SK-MEL-28 melanoma.

`CN1c2ccccc2C(C)(C)C12C=Cc1cc(O)ccc1O2` (stereo not given): the growth in test [1] was 52.1%; in test [2] it was 12%; in test [3] it was 69.1%; in test [4], 60.9%; in test [5] it was 57.1%; in [6], 15.4%. For the same molecule, the growth in test [7] was 55.9%; in [8], 25.8%; in test [9], 56.7%; in test [10], 17.9%; in test [11] it was 43.1%; in test [12], 55.9%. Further, the growth in test [13] was 43.1%; in test [14] it was 61.1%; in test [15] it was 52.9%; in test [16], 37.8%; in test [17], 43.2%; in test [18], 30.2%. The growth in [19] is 47.2%; in test [20] it was 64.5%.

With `N#CSCc1c(Cl)cccc1Cl`, the growth in [1] was 21%; in [2], 83.8%; in [3], 47.1%; in test [4] it was 80.4%; in test [5], 50.1%; in test [6] it was 53.3%. Also, the growth in test [7] was 94.8%; in test [8], 88.5%; in test [9], 79.5%; in [10] it was 9.86% (active); in [11], 14.6%; in test [12], 12%. The growth is 96.4% in [13]; 90.2% in test [14]; 91.8% in test [15]; 76.2% in test [16]; 87.5% in test [17]; 88.5% in test [18]. Moreover, the growth was 49.9% in [19] and 56.2% in test [20].

With `CCCCCCCCCCCCCCCCN(CC)CC`, the growth was -48.4% (active) in [1]; -73.5% (active) in test [2]; -90.3% (active) in test [3]; -86.9% (active) in [4]; -86.2% (active) in test [5]; -34.8% (active) in [6]. For the same molecule, the growth is -92.9% (active) in test [7]; -98.2% (active) in test [8]; -51.9% (active) in test [9]; -16.9% (active) in [10]; -90.2% (active) in test [11]; -56.8% (active) in [12]. In addition, the growth in test [13] was -22.6% (active); in test [14], -87.9% (active); in [15], -66.8% (active); in test [16], 0.915% (active); in test [17] it was -97.7% (active); in [18] it was -86.6% (active). In addition, the growth is -100% (active) in [19] and -91% (active) in [20].

Take `O=C1c2cccnc2-c2nccc3c2c1nc1cc(Br)ccc13`: the growth in test [1] is -88.9% (active) and -99.9% (active); in test [2], -87.4% (active) and -25.6% (active); in [3], 8.18% (active); in test [4], -9.52% (active) and -58% (active); in test [5], -51.7% (active) and -90.9% (active); in [6], -1.91% (active) and -63.6% (active). Also, the growth is 0% (active) and -84.3% (active) in test [7]; -87.2% (active) and -90.5% (active) in test [8]; -78.4% (active) and -83.7% (active) in [9]; -77.1% (active) in test [10]; -49.5% (active) and -71.3% (active) in test [11]; -35% (active) and -75.9% (active) in [12]. The growth is 9.53% (active) and -98.7% (active) in test [13]; -49.7% (active) and -79% (active) in [14]; -75% (active) and -97.8% (active) in [15]; -43.2% (active) and -86.6% (active) in [16]; -97% (active) and -95.4% (active) in [17]; -95.1% (active) and -74.6% (active) in test [18]. Moreover, the growth was -45.9% (active) and -71.1% (active) in test [19]; -67.5% (active) and -74.4% (active) in [20].

As to `CC(=O)ON=C1C=CC(=C(C#N)c2ccccc2)C=C1`, the growth in test [1] was 1.67% (active); in test [2] it was 28.1%; in [3] it was 83.3%; in test [4] it was 13.9%; in [5], 35.5%; in test [6], 14.1%. For the same molecule, the growth in test [7] was 39.8%; in test [8], 24.5%; in test [9] it was 30.5%; in test [10] it was 22.2%; in test [11], 8.51% (active); in test [12] it was 82.2%. Also, the growth in [13] was 19.6%; in test [14], 82.5%; in [15] it was 22.9%; in test [16], -1.95% (active); in [17], 48.1%; in [18] it was 26.1%. The growth in test [19] is 5.8% (active); in test [20], 55.5%.

For the molecule `N#CSCc1ccc(CSC#N)c(Cl)c1`, the growth in test [1] was 42.5%; in test [2], 33.8%; in test [3] it was 54.3%; in test [4] it was 52.5%; in [5] it was 72.2%; in test [6], 65.8%. Besides, the growth in [7] was 102%; in test [8], 58.8%; in [9], 67.6%; in [10], 50.7%; in test [11], 37.1%; in test [12] it was 34.7%. The growth in test [13] is 32.2%; in test [14], 84%; in [15], 85.8%; in test [16], 81.6%; in [17], 65.2%; in test [18] it was 72.2%. In addition, the growth in test [19] was 46.6%; in test [20], 83.3%.
